# Assay results taken from PubChem BioAssay (NCATS).
# Records with an inconclusive call do not appear. Activity calls are given as the source filed them. Unless noted, calls come from the whole dose curve; as a rule, active = well fitted curve in the direction sought with a large enough effect; inconclusive = small, poorly fitted or top-dose-only effect, or another doubt; inactive = no such curve, though single readings can be large; an effect the other way counts as inactive or inconclusive.
# How the values were obtained:
# [1] = molecular target: Cytochrome P450 1A2 (Homo sapiens) (UniProt P05177); test: qHTS for inhibitors of CYPIA2 against the NCATS DSHEA and TCM libraries (AID 1919976);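 note: light from luciferin formed by CYP1A2 from a pro-luciferin substrate; % is set by controls: 0 for no effect and ±100 for the full control effect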
# Procedure, shortened: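 Human CYP1A2 with its pro-luciferin substrate in supplier buffer (typically 100 mM KPO4) was pre-incubated with compounds 15 min at RT. Reaction was started with 1x NADPH regeneration solution and run 30-45 min at RT in the dark, then luminescence was read after P450-Glo detection reagent (30 min RT).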
# [2] = qHTS Counterscreen for compound interference against the NCATS DSHEA and TCM libraries (AID 1919978); conditions: firefly luciferase detection reagent interference, luminescence; note: % of control where 0% means no effect
# Procedure, shortened: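 D-luciferin (1 uM final) or 100 mM potassium phosphate buffer alone was preincubated 15 min at RT with compounds (19.5 nM to 39.8 uM final). Luciferin detection reagent was then added and luminescence read after 30 min at RT.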
# [3] = Dual reporter qHTS for agonist of Pregnane X Receptor (hPXR) against the NCATS DSHEA and TCM libraries: Fluorescence readout (AID 1920058); note: 0% is about no effect
# Procedure, shortened: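 hPXR-Luc HepG2 cells (2000/well) in phenol red-free medium with charcoal-stripped FBS attached for 5 h, then were exposed to compounds for about 24 h at 37 °C. Viability was read by CellTiter-Fluor fluorescence (Ex/Em 405/540 nm) after 1 h.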
# [4] = molecular target: Nuclear receptor subfamily 1 group I member 2 (Homo sapiens) (UniProt O75469); test: Dual reporter qHTS for agonist of Pregnane X Receptor (hPXR) against the NCATS DSHEA and TCM libraries: Luminescence readout (AID 1920059); note: 0% is about no effect
# Excerpt: Assay Development and Screening Technology Laboratory (ADST)
# National Center for Advancing Translational Sciences (NCATS), Rockville, MD
# National Institute of Health (NIH), Bethesda, Maryland
# Dietary Supplements and Natural Products have minor oversight of their safety and efficacy. We assembled a collection of Dietary Supplements and Natural Products (DSNP) as well as Traditional Chinese Medicinal (TCM) Plant extracts, which were screened against an in vitro panel of assays, including a liver cytochrome p450 enzyme panel, CAR/PXR signaling pathways, and P-gp transporter assays, to assess their activity. This pipeline facilitated the interrogation of Natural Product-Drug Interaction (NaPDI) through prominent metabolizing pathways. In addition, we compared the activity profiles of the DSNP/TCM substances with those of an approved drug collection. Many of the approved drugs have well-annotated mechanisms of action (MOA) while the MOAs for most of the DSNP and TCM samples remain unknown. Based on the premise that compounds with similar activity profiles tend to share similar targets or MOA, we clustered the library activity profiles to identify overlap with the NCATS Pharmaceutical Collection to predict the MOAs of the DSNP/TCM substances. Overall, we highlight four significant bioactivity profiles (measured by p-values) as examples of this prediction. To assess broad cytotoxicity, we employed screening against a HepG2 cell line. In addition, transporter-mediated drug interactions are utilized in the characterization of DDIs using a P-glycoprotein (P-gp) assays. To profile potential P-gp activity, a differential cell viability was measured against two cell lines: a parental KB-3-1 human cervical adenocarcinoma cell line and the drug-resistant subline KB-8-5-11 that overexpresses P-gp.
# To this end, we profiled both collections for potential CAR and/or PXR activity, employing a previously published 1536-well qHTS assay.
# [1] Lee TD, et al. A High-Throughput Screen of a Library of Therapeutics Identifies Cytotoxic Substrates of P-glycoprotein. Mol Pharmacol. Nov 2019;96(5):629-640. doi:10.1124/mol.119.115964
# For PXR luciferase reporter gene assays, we used hPXR-LucHepG2cells provided by Dr. Taosheng Chen (Department of Chemical Biology and Therapeutics, St. Jude Children's Research Hospital). Cells were cultured in EMEM supplemented with 10% fetal bovine serum, 100U/mL penicillin and 100ug/mL streptomycin, and 500ug/mL of geneticin.
# PROTOCOL TABLE (as described by Inglese J, Shamu CE and Guy RK. 2007)
# SEQUENCE No. (e.g., 1, 2, 3, etc.); […] (e.g., Cells, Incubation, Reagent, etc.); VALUE; DESCRIPTION.
# 1; Cells; 5 uL; hPXR-LucHepG2; white solid-bottom Greiner plate.
# 2; Incubation; 5h; 37C, 95% humidity, 5% CO2
# 3; Compounds and control; 23 nL; Kalypsis pintool (Wako USA).
# 4; Reagent; 1uL; rifampicin (RIF) in the antagonist mode.
# 6; Reagent; 1 uL; CellTiter-Fluor detection reagent.
# 7; Incubation; 1 hr; 37C, 5% CO2.
# 8; Read; Fluorescence; ViewLux plate reader.
# 9; Reagent; 4 uL; ONE-Glo Luciferase detection reagent.
# 10; Incubation; 30 min; room temperature.
# 11; Read; Luminescence; ViewLux plate reader.
# NOTES (numbers refer to Sequence numbers above)
# 1. Briefly, 5uL of hPXR-LucHepG2 cells in phenol red-free DMEM containing 5% charcoal-stripped FBS, 1 mM sodium pyruvate (Invitrogen), 2 mM L-glutamine (Invitrogen), and 100 U/mL penicillin and 100ug/mL streptomycin were dispensed using a BioRAPTR FRD at 4 x 10^5cells/mL (2000cells/well) in tissue culture-treated 1536-well white assay plates (GreinerBio-One).
# 2. Plates were incubated for 5h at 37C, 95% humidity, and 5% CO2 to allow for cell attachment.
# 3. Compounds (final concentration for most substances ranged from 15.6 nM to 45.9uM), positive control rifampicin (RIF; final concentration range of 2.8 nM to 92uM for the agonist mode), and cytotoxicity control tetraoctyl ammonium bromide (final concentration of 92uM) were transferred (23 nL) via pintool (Wako Automation).
# 4-5. […]
# [5] = molecular target: Nuclear receptor subfamily 1 group I member 2 (Homo sapiens) (UniProt O75469); test: Dual reporter qHTS for antagonist of Pregnane X Receptor (hPXR) against the NCATS DSHEA and TCM libraries: Luminescence Readout (AID 1920060); note: 0% is about no effect
# Procedure, shortened: (§1)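 Rifampicin-stimulated (2 uM final) hPXR-luciferase HepG2 cells were treated for 24 h with DSNP/TCM substances. Viability came from CellTiter-Fluor fluorescence, reporter activity from ONE-Glo luminescence.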
# [6] = Dual reporter qHTS for antagonist of Pregnane X Receptor (hPXR) against the NCATS DSHEA and TCM libraries: Fluorescence Readout (AID 1920061); note: 0% is about no effect
# Procedure, shortened: as §1
# [7] = qHTS profiling for inhibitors of Plasmodium falciparum proliferation (AID 504749); note: nearly all actives have a fitted effect of over 60% in size; note: potency is the fitted concentration of half-maximal effect;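 for activity, negative = inhibition: 0% = DMSO vehicle and full inhibition = artemisinin control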; conditions: P. falciparum in erythrocytes, SYBR Green DNA, 72 h, at 28.7 µM (top of the series)
# Procedure, shortened: (§2)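 Three-day growth assay of blood-stage parasites in erythrocytes (0.3% parasitemia, 2.5% hematocrit) at 37 C, 5% CO2, quantified by SYBR Green DNA staining after overnight detergent lysis.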
# [8] = test system: 3D7; test: as above; conditions: P. falciparum in erythrocytes, SYBR Green DNA, 72 h; series mostly up to 28.7 µM
# Procedure, shortened: as §2
# [9] = test system: 7G8; test: as above; conditions: P. falciparum in erythrocytes, SYBR Green DNA, 72 h; series mostly up to 28.7 µM
# Procedure, shortened: as §2
# [10] = qHTS drug screen for cell cycle checkpoint inhibitors in PARPi-resistant BRCA-mutant ovarian cancer cell lines. (AID 1963452; calls by dose curve; note: potency is the fitted concentration of half-maximal effect); conditions: PEO1/OlaR viability, CellTiter-Glo luminescence, 96 h; for Z-AUC: stronger effect = lower value
# Procedure, shortened: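 PEO1, PEO4 and PEO1/OlaR ovarian cancer cells, 600 per well, exposed 96 h at 37C to a dilution series. Viability read by CellTiter-Glo luminescence, normalized to DMSO and empty wells; activity summarized as Z-AUC.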
# [11] = measured here: PEO1 parental Z-AUC
# Chain of Nuclear receptor subfamily 1 group I member 2 (Homo sapiens) (O75469 whole entry, looked up): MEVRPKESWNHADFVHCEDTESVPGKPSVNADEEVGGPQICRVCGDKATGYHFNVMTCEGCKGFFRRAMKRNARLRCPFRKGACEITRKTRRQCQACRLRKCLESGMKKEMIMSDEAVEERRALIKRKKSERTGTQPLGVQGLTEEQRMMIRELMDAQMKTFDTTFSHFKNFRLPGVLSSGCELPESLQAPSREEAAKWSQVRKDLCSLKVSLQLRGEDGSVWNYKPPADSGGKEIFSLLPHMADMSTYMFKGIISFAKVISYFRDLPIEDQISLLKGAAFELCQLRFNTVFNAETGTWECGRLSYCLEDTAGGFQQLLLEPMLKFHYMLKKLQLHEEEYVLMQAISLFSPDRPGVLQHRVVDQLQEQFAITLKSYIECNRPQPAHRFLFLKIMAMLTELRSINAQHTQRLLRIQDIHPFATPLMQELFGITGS
# Chain of Cytochrome P450 1A2 (Homo sapiens) (P05177 whole entry, looked up): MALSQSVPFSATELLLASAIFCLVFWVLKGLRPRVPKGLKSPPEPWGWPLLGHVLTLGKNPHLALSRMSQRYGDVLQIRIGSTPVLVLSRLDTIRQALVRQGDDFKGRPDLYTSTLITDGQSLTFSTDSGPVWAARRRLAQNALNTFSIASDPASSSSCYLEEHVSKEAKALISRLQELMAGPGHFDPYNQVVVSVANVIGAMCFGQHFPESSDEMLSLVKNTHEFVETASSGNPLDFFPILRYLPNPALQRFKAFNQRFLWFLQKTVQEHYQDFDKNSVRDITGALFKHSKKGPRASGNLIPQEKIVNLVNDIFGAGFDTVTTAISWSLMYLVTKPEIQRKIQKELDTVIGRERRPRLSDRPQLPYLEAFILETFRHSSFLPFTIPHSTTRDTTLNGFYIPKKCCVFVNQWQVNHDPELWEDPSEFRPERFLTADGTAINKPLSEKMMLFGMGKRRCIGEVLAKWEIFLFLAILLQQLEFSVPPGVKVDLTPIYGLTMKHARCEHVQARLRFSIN
compound,measurement,setting,value
CCCCCCCC(=O)O,outcome,[1],inactive
same,max response,[2],5.32% (inactive)
same,outcome,[3],inactive
same,outcome,[4],inactive
same,outcome,[5],inactive
same,outcome,[6],inactive
same,"activity, negative = inhibition",[7]; parasite line A,5.42% (inactive)
same,"activity, negative = inhibition",[7]; parasite line B,9% (inactive)
same,Potency,[8],inactive
same,Potency,[9],inactive
OC[C@H]1O[C@@H](Oc2cc(O)cc(/C=C/c3ccc(O)cc3)c2)[C@H](O)[C@@H](O)[C@@H]1O,Z-AUC,[10],1.9 (inactive)
same,Z-AUC,[10]; [11],1.63
same,Z-AUC,[10]; measured here: PEO4 Z-AUC,1.47
C[C@@H]1CCN(C(=O)CC#N)C[C@@H]1N(C)c1ncnc2[nH]ccc12,Z-AUC,[10],1.14 (inactive)
same,Z-AUC,[10]; [11],0.765
same,Z-AUC,[10]; measured here: PEO4 Z-AUC,1.24
CC1=C(/C=C/C(C)=C/C=C/C(C)=C/CO)C(C)(C)CCC1,max response,[2],0.358% (inactive)
same,outcome,[3],inactive
same,outcome,[5],inactive
same,outcome,[6],inactive
same,Potency,[9],10 µM (active)
CON(C)C(=O)N1N=C(c2cc(F)ccc2F)S[C@@]1(CCCN)c1ccccc1,Potency,[10],0.0087 µM (active)
same,Z-AUC,[10]; [11],-2.66
same,Z-AUC,[10]; measured here: PEO4 Z-AUC,-2.54
O=C(O)c1ccc(CCCc2ccc(OCCc3ccc(F)cc3)cc2)o1,Z-AUC,[10],0.294 (inactive)
same,Z-AUC,[10]; [11],0.863
same,Z-AUC,[10]; measured here: PEO4 Z-AUC,0.926
O=C(O)C[C@H](O)C[C@H](O)/C=C/c1c(C2CC2)nc2ccccc2c1-c1ccc(F)cc1,Z-AUC,[10],-0.947 (inactive)
same,Z-AUC,[10]; [11],-0.553
same,Z-AUC,[10]; measured here: PEO4 Z-AUC,-1.48
CCOC(=O)[C@H]1O[C@@H]1C(=O)N[C@@H](CC(C)C)C(=O)NCCC(C)C,Z-AUC,[10],-0.23 (inactive)
same,Z-AUC,[10]; [11],0.731
same,Z-AUC,[10]; measured here: PEO4 Z-AUC,0.891
CC1=CCC(C(C)(C)O)CC1 (configuration not stated),max response,[2],-0.821% (inactive)
same,outcome,[3],inactive
same,outcome,[4],inactive
same,outcome,[5],inactive
same,outcome,[6],inactive
same,"activity, negative = inhibition",[7]; parasite line A,7.42% (inactive)
same,"activity, negative = inhibition",[7]; parasite line B,12.4% (inactive)
same,Potency,[8],inactive
same,Potency,[9],inactive
Cc1c(C)c2c(c(C)c1O)CC[C@@](C)(CCC[C@H](C)CCC[C@H](C)CCCC(C)C)O2,outcome,[1],inactive
same,max response,[2],-0.537% (inactive)
same,outcome,[3],inactive
same,outcome,[4],inactive
same,outcome,[5],inactive
same,outcome,[6],inactive
same,"activity, negative = inhibition",[7]; parasite line A,-10.2% (inactive)
same,"activity, negative = inhibition",[7]; parasite line B,-2.69% (inactive)
same,Potency,[8],inactive
same,Potency,[9],inactive
